Measured values published in PubChem BioAssay (EPA / NIEHS).
Results filed as inconclusive are left out. Calls of active or inactive are those of the source. Rule for the calls: active = hit-call score of the fitted dose curve at least 0.9, where 1 is the maximum; inconclusive = response in the unintended direction; inactive = score below 0.9.

What follows are compounds tested on alkyl and aryl transferase (GSTA2), GSTA2 (gene 2939) (assay: CLD_GSTA2_24hr: CellzDirect (CLD) Gene Expression Assay for alkyl and aryl transferase (GSTA2) at 24 hours (AID 2283693)).
Description: CLD_24hr is a cell-based, multiplexed-readout assay that uses hepatocyte, a human liver primary cell, with measurements taken at 24 hours after chemical dosing in a 96-well plate.CLD_GSTA2_24hr is one of 16 assay component(s) measured or calculated from the CLD_24hr assay. It is designed to make measurements of mRNA induction, a form of inducible reporter, as detected with chemiluminescence signals by Quantitative Nuclease Protection Assay (qNPA) technology.Data from the assay component CLD_GSTA2_24hr was analyzed at the endpoint, CLD_GSTA2_24hr, in the positive analysis fitting direction relative to DMSO as the negative control and baseline of activity. Using a type of inducible reporter, gain-of-signal activity can be used to understand changes in the reporter gene as they relate to the gene GSTA2. Furthermore, this assay endpoint can be referred to as a primary readout. To generalize the intended target to other relatable targets, this assay endpoint is annotated to the transferase intended target family, where subfamily is alkyl and aryl transferase.
Human hepatocyte cultures were treated daily for two consecutive days with fresh dosing solutions containing appropriate concentrations of the 320 ToxCast chemicals (chemical identities were blinded to CellzDirect and other ToxCast collaborators), vehicle control (0.2% DMSO), and positive control inducers as summarized in Table 1. Due to the large number of treatment groups and chemicals examined, the ToxCast chemicals were divided into two groups (spanning two independent cultures of hepatocytes from separate donor preparations (Hu778: ToxCast plates 1 and 2; Hu776: ToxCast plates 3 and 4). Each preparation of human hepatocyte cultures was treated with respective vehicle control, medium only control, set of six positive controls/reference chemicals for the five hepatic receptor pathways, and a subset of eight of the ToxCast chemicals (indoxacarb, pyrithiobac-sodium, norflurazon, cyhalofop-butyl, methomyl, thiram, acetochlor, and propiconazole). These replicate data, coupled with internal replicates designed within the blinded ToxCast chemical library, provided additional data to evaluate interindividual differences between hepatocyte preparations and their potential impact on chemical profiles.Cell morphology and integrity were evaluated using phase-contrast microscopy as an indicator of hepatocyte cell health (Tyson & Green, 1987). Cultures for each treatment group (i.e., media, vehicle [0.2% DMSO], positive control inducers [multiple concentrations], and the ToxCast chemicals [multiple concentrations]) were observed and cell morphology was assessed relative to vehicle control cultures at each harvest time point (0, 6, 24, or 48 h). […] Images were evaluated at the conclusion of the study to assess changes in cell integrity and account for the effects of chemical exposure on uncharacteristic changes in concentration-dependent gene expression profiles. The results from these determinations of apparent cytotoxicity were annotated (yes/no) alongside the corresponding qNPA data for reference.At the conclusion of each treatment period, hepatocyte cultures (96-well) were washed with 1 volume of HBSS, lysed by addition of 25 ul ArrayPlate lysis buffer (HTG, Tucson, AZ), and 70 ul/well of Denaturation Oil, denatured by incubation at 95C for 10 min, and frozen at approximately -70C until analysis by nuclease protection assay (qNPA) (Roberts et al., 2007). For qNPA analysis, cell lysates were thawed at 50C for approximately 30 min, qNPA probes were added, and samples were incubated at 95C for 10 min to begin the detection process by denaturing the target RNA, dissociating the duplexes and secondary structure hybridization. At the conclusion of the hybridization period, S1 nuclease reagent was added to each sample to digest all nonprotected nucleotides at 50C for 60-90 min. […]

Row | Structure (SMILES) | outcome
1 | CS(=O)(=O)c1ccc(C(=O)C2C(=O)CCCC2=O)c([N+](=O)[O-])c1 | inactive
2 | N#CN=C1SCCN1Cc1ccc(Cl)nc1 | inactive
3 | CCSC(=O)N1CCCCCC1 | inactive
4 | COC(=O)NS(=O)(=O)c1ccc(N)cc1 | inactive
5 | CCCCC(C#N)(Cn1cncn1)c1ccc(Cl)cc1 (stereo not given) | inactive
6 | CNC(=O)N(C)c1nnc(C(C)(C)C)s1 | inactive
7 | COP(=S)(OC)SCn1nnc2ccccc2c1=O | inactive
8 | Clc1nc(Cl)nc(Nc2ccccc2Cl)n1 | inactive
9 | CCOP(=S)(OCC)Oc1nc(Cl)n(C(C)C)n1 | inactive
10 | COc1ccc(-c2ccccc2)cc1NNC(=O)OC(C)C | inactive
11 | O=c1n(Cl)c(=O)n(Cl)c(=O)n1Cl | inactive
12 | CC(C)=CC1C(C(=O)OCc2coc(Cc3ccccc3)c2)C1(C)C (stereo not given) | inactive
13 | Clc1cccc(C(Cl)(Cl)Cl)n1 | inactive
14 | COCc1cnc(C2=NC(C)(C(C)C)C(=O)N2)c(C(=O)O)c1 (stereo not given) | inactive
15 | COC(=O)N(C(=O)N1CO[C@@]2(C(=O)OC)Cc3cc(Cl)ccc3C2=N1)c1ccc(OC(F)(F)F)cc1 | inactive
16 | CC(C)N1C(=O)c2ccccc2NS1(=O)=O | inactive
17 | O=P(O)(O)CCCl | inactive
18 | COCC(=O)N(c1c(C)cccc1C)C(C)C(=O)OC (stereo not given) | inactive
19 | CCCCOCN(C(=O)CCl)c1c(CC)cccc1CC | inactive
20 | CS(=O)(=O)c1cc(C(F)(F)F)ccc1C(=O)c1cnoc1C1CC1 | inactive

Row | Structure (SMILES) | outcome
21 | CC1(C)CON(Cc2ccccc2Cl)C1=O | inactive
22 | Cc1cnc(C2=NC(C)(C(C)C)C(=O)N2)c(C(=O)O)c1 (stereo not given) | inactive
23 | COc1cc(Cl)c(OC)cc1Cl | inactive
24 | CN=C=S | inactive
25 | O=C1C2CC=CCC2C(=O)N1SC(Cl)(Cl)Cl (stereo not given) | inactive
26 | COP(=S)(OC)Oc1ccc([N+](=O)[O-])c(C)c1 | inactive
27 | Cc1c(COC(=O)[C@@H]2[C@H](/C=C(\Cl)C(F)(F)F)C2(C)C)cccc1-c1ccccc1 | inactive
28 | CNC(=O)Oc1cccc2ccccc12 | inactive
29 | CCCN(CC)CC1COC2(CCC(C(C)(C)C)CC2)O1 (stereo not given) | inactive
30 | CSC(=O)c1c(C(F)F)nc(C(F)(F)F)c(C(=O)SC)c1CC(C)C | inactive
31 | CCOc1nc(C(Cl)(Cl)Cl)ns1 | inactive
32 | Cn1c(-c2ccccc2)cc(-c2ccccc2)[n+]1C | inactive
33 | CO/N=C(/C1=NOCCO1)c1ccccc1Oc1ncnc(Oc2ccccc2Cl)c1F | inactive
34 | COCC(C)N(C(=O)CCl)c1c(C)csc1C (stereo not given) | inactive
35 | CC1(C)C(C=C(Cl)Cl)C1C(=O)OC(C#N)c1cccc(Oc2ccccc2)c1 (stereo not given) | inactive
36 | CC(C)C1(C)N=C(c2ncccc2C(=O)O)NC1=O (stereo not given) | inactive
37 | CC1(C)C(C(=O)OC(C#N)c2cccc(Oc3ccccc3)c2)C1(C)C (stereo not given) | inactive
38 | COP(=O)(OC)O/C(C)=C/C(=O)N(C)C | inactive
39 | N#Cc1c(Cl)cccc1Cl | inactive
40 | CCOP(=O)(OCC)Oc1nc(Cl)c(Cl)cc1Cl | inactive
